# Experimental data published in PubChem BioAssay (NCATS).
# Records with an inconclusive call do not appear. A call without a number means that no potency is given here. The source made the active and inactive calls. Calls come from the whole dose curve; as a rule, active = well fitted curve in the direction sought with a large enough effect; inconclusive = small, poorly fitted or top-dose-only effect, or another doubt; inactive = no such curve, though single readings can be large; an effect the other way counts as inactive or inconclusive.
# Assays:
# [1] = system: Zika virus NS2B-NS3 protease; test: Primary screen GU AMC qHTS for Zika virus inhibitors (AID 1347154); note: nearly all actives have a fitted effect of over 70% in size
# Method in brief: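 Unlinked Zika NS2B hydrophilic domain/NS3 protease domain noncovalent complex (25 nM final) in 10 mM Tris-HCl pH 8.0, 0.01% Tween 20, with AMC peptide substrate. Fluorescence (ex 340, em 450 nm) change over 15 min, room temperature; percent inhibition fitted to 4-parameter Hill equation.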
# [2] = system: Zika virus NS2B-NS3 protease (unlinked complex); test: Primary screen GU Rhodamine qHTS for Zika virus inhibitors: Unlinked NS2B-NS3 protease assay (AID 1347159); note: nearly all actives have a fitted effect of over 60% in size
# Method in brief: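 A qHTS format was used, with compound concentrations ranging up to 114 microM. Each compound was preincubated with 25 nM NS2B-NS3 protease, and the substrate was then added at 1.5 microM. Curves were fitted with a 4-parameter Hill model.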
# [3] = system: Zika virus NS2B-NS3 protease (linked construct); test: Primary screen NINDS Rhodamine qHTS for Zika virus inhibitors (AID 1347160); settings: outcome: dose series up to 57.1 µM; note: nearly all actives have a fitted effect of over 55% in size
# Method in brief: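 Kinetic fluorescence (Ex 480 nm, Em 540 nm) over 15 min with 1.5 microM Rhodamine110 peptide and 25 nM linked protease.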
# [4] = ZIKV-mCherry secondary qHTS for Zika virus inhibitors (AID 1347158); note: top concentration of the series differs between compounds
# Method in brief: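 Vero cells, 5,000/well, plated overnight at 37 °C, then compound added and infected with recombinant ZIKV-mCherry at MOI 1 for 48-72 h. PFA-fixed, Hoechst nuclear stain, high-content imaging; cells with mCherry intensity above 450 RFU scored infected, reported as percent infection.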
# [5] = Confirmatory screen GU Rhodamine qHTS for Zika virus inhibitors qHTS (AID 1347157); settings: purified enzyme assay, Rhodamine110 substrate fluorescence, 15 min; note: potency is the fitted concentration of half-maximal effect; nearly all actives have a fitted effect of over 70% in size
# Method in brief: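 Unlinked NS2B/NS3, 25 nM; Rhod110 peptide, 1.5 microM; compounds, up to 114 microM. Reaction run 15 min at RT in 10 mM Tris-HCl pH 8.0, 0.01% Tween 20; kinetic fluorescence change fitted with a 4-parameter Hill model.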
# [6] = Confirmatory screen NINDS Rhodamine qHTS for Zika virus inhibitors (AID 1347161); note: potency is the fitted concentration of half-maximal effect; nearly all actives have a fitted effect of over 60% in size
# Method in brief: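 qHTS dose-response: 25 nM linked protease, pH 8.0 Tris/Tween buffer, cpd titration, 15 min RT preinc, 1.5 microM Rhod110 peptide, 15 min reaction (~15% conversion), Ex480/Em540; 4-parameter Hill fit.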
# [7] = system: Zika virus NS2B-NS3 protease (linked); test: 384 well plate NINDS AMC confirmatory qHTS for Zika virus inhibitors (AID 1347163);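 note: linked protease at 5 30 or 60 nM final depending on run; fluorescence of AMC released from Ac-VKTGKR-AMC peptide cleaved by the protease; top concentration of the series differs between compounds; nearly all actives have a fitted effect of over 50% in size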
# Method in brief: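 Linked protease 5/30/60 nM final; cpds up to 1 mM final, ~15 min preinc. Substrate Ac-VKTGKR-AMC 30 microM final. RT, dark, 25 min; FI ex 355/em 460; normalized to no-enzyme/no-inhibitor ctrls.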
compound,measurement,setting,value
Cc1ccc(Nc2c(F)cccc2Cl)c(CC(=O)O)c1,Potency,[1],inactive
same,outcome,[2],inactive
CN1C(CCl)Nc2cc(Cl)c(S(N)(=O)=O)cc2S1(=O)=O (centres undefined),Potency,[1],inactive
same,outcome,[2],inactive
same,outcome,[3],inactive
OC[C@@H](O)[C@@H](O[C@@H]1O[C@H](CO)[C@H](O)[C@H](O)[C@H]1O)[C@H](O)[C@@H](O)CO,Potency,[1],inactive
CC(C)n1nc(-c2cc3cc(O)ccc3[nH]2)c2c(N)ncnc21,Potency,[1],inactive
same,outcome,[2],inactive
same,outcome,[3],inactive
CN1CCC[C@@H]1c1cccnc1,Potency,[1],inactive
same,outcome,[3],inactive
Cc1ccnc(NS(=O)(=O)c2ccc(N)cc2)n1,Potency,[1],inactive
CCOC(=O)OC(C)OC1=C(C(=O)Nc2ccccn2)N(C)S(=O)(=O)c2ccccc21 (centres undefined),Potency,[1],inactive
CCCCC(CC)CN=C(N)NC(N)=NCCCCCCN=C(N)NC(N)=NCC(CC)CCCC (centres undefined),Potency,[4],inactive
O=C1OC(c2ccc(O)cc2)(c2ccc(O)cc2)c2ccccc21,Potency,[1],inactive
COc1ccc(CN2CCN(C(c3ccc(F)cc3)c3ccc(F)cc3)CC2)c(OC)c1OC,Potency,[1],inactive
same,outcome,[2],inactive
same,outcome,[3],inactive
CCCCOc1ccc(OCCCN2CCOCC2)cc1,Potency,[1],inactive
O=C(OCCOCCO)c1ccccc1Nc1cccc(C(F)(F)F)c1,Potency,[1],inactive
same,outcome,[2],inactive
same,outcome,[3],inactive
Cc1nc2n(c(=O)c1CCN1CCC(c3noc4cc(F)ccc34)CC1)CCC[C@H]2O,Potency,[1],inactive
same,outcome,[2],inactive
same,outcome,[3],inactive
CCCCS(=O)(=O)N[C@@H](Cc1ccc(OCCCCC2CCNCC2)cc1)C(=O)O,Potency,[1],inactive
same,outcome,[2],inactive
same,outcome,[3],inactive
Cc1ccccc1C(=O)Nc1ccc(C(=O)N2CCCC(N(C)C)c3ccccc32)cc1 (centres undefined),Potency,[1],inactive
same,outcome,[2],inactive
same,outcome,[3],inactive
CC(C)(C)NC(=O)[C@@H]1CN(Cc2cccnc2)CCN1C[C@@H](O)C[C@@H](Cc1ccccc1)C(=O)N[C@H]1c2ccccc2C[C@H]1O,Potency,[1],inactive
same,outcome,[2],inactive
same,outcome,[3],inactive
NC(=NCCCCCCN=C(N)/N=C(\N)Nc1ccc(Cl)cc1)/N=C(\N)Nc1ccc(Cl)cc1,outcome,[2],inactive
same,outcome,[3],inactive
CC(=O)O[C@]1(C(C)=O)CC[C@H]2[C@@H]3C[C@H](C)C4=CC(=O)CC[C@]4(C)[C@H]3CC[C@@]21C,Potency,[1],inactive
same,outcome,[2],inactive
same,outcome,[3],inactive
CCCCC1=NC2(CCCC2)C(=O)N1Cc1ccc(-c2ccccc2-c2nn[nH]n2)cc1,Potency,[1],inactive
Cc1ccc(C(=O)C(C)CN2CCCCC2)cc1 (centres undefined),Potency,[1],inactive
same,outcome,[2],inactive
same,outcome,[3],inactive
OC[C@H]1O[C@H](O[C@]2(CCl)O[C@H](CCl)[C@@H](O)[C@@H]2O)[C@H](O)[C@@H](O)[C@H]1Cl,Potency,[1],inactive
same,outcome,[2],inactive
same,outcome,[3],inactive
COc1cc(OC)cc(OC)c1,Potency,[1],inactive
COc1cccc(OC)c1C(=O)N[C@@H]1C(=O)N2[C@@H]1SC(C)(C)[C@@H]2C(=O)O,Potency,[1],inactive
same,outcome,[3],inactive
CN(C)CC/C=C1/c2ccccc2COc2ccc(CC(=O)O)cc21,Potency,[1],inactive
O=c1[nH]c(=O)n([C@H]2CCCO2)cc1F,Potency,[1],inactive
same,outcome,[2],inactive
same,outcome,[3],inactive
CC1(C)OC[C@@H](COC(=O)CCc2ccc(OC[C@@H](O)CNCCNC(=O)N3CCOCC3)cc2)O1,Potency,[1],inactive
CN(C)CCCOc1nn(Cc2ccccc2)c2ccccc12,Potency,[1],inactive
same,outcome,[2],inactive
same,outcome,[3],inactive
Oc1c(Cl)cc(Cl)cc1Sc1cc(Cl)cc(Cl)c1O,Potency,[5],22.4 µM (active)
same,Potency,[6],7.08 µM (active)
same,outcome,[7],inactive
CN1[C@@H]2CC[C@H]1CC(OC(=O)c1c[nH]c3ccccc13)C2 (some centres undefined),Potency,[1],inactive
same,outcome,[2],inactive
same,outcome,[3],inactive
CCCCCCCCCCCCCCNCCO,Potency,[1],inactive
COC(=O)[C@@H]1CC2=CC(=O)CC[C@]2(C)[C@@]23O[C@@H]2C[C@@]2(C)[C@@H](CC[C@@]24CCC(=O)O4)[C@H]13,Potency,[1],inactive
C#C[C@]1(OC(C)=O)CC[C@H]2[C@@H]3CCC4=C[C@@H](OC(C)=O)CC[C@@H]4[C@H]3CC[C@@]21C,Potency,[1],inactive
same,outcome,[2],inactive
same,outcome,[3],inactive
CCN1CCCC1=O,Potency,[1],inactive
